The text below walks through data of PubChem BioAssay (NCATS).

Test [1] concerns the target Rap guanine nucleotide exchange factor 3 (Homo sapiens) (UniProt O95398). The experiment in a line: Confirmatory qHTS for antagonist of cAMP-regulated guanine nucleotide exchange factor 3 (EPAC1) (AID 1645880). Further: nearly all actives have a fitted effect of over 55% in size. Further: potency means the concentration at half of the fitted maximal effect. An outline of the steps:
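Nucleotide exchange uses 100 nM EPAC1, 250 nM RAP1B-BODIPY-GDP and 50 uM GDP, with compounds in a concentration-titration series. After 5 min at room temperature, fluorescence (480 nm ex/540 nm em) is read every 5 min for 30 min. Data are normalized to control ATA and DMSO.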
A general note: Quantitative high-throughput screening tests each substance at several concentrations.

Test [2] shares this target. The experiment in a line: Confirmatory qHTS for agonist of cAMP-regulated guanine nucleotide exchange factor 3 (EPAC1) (AID 1645881).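 Further: EPAC1 catalysed release of BODIPY-GDP from Rap1B seen as fluorescence loss; 100% = effect of cAMP agonist control; nearly all actives have a fitted effect of over 75% in size.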
For test [3], the target named is Rap guanine nucleotide exchange factor 4 (Homo sapiens) (UniProt Q8WZA2). Description: Confirmatory qHTS for agonist of cAMP-regulated guanine nucleotide exchange factor 4 (EPAC2) (AID 1645884).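 Further: nucleotide exchange releases bodipy-GDP from Rap1 and this lowers its fluorescence; on the % scale 0 is the no-effect control and ±100 the full control effect; nearly all actives have a fitted effect of over 65% in size.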
Rap guanine nucleotide exchange factor 4 (Homo sapiens), sequence (Q8WZA2 whole entry, looked up): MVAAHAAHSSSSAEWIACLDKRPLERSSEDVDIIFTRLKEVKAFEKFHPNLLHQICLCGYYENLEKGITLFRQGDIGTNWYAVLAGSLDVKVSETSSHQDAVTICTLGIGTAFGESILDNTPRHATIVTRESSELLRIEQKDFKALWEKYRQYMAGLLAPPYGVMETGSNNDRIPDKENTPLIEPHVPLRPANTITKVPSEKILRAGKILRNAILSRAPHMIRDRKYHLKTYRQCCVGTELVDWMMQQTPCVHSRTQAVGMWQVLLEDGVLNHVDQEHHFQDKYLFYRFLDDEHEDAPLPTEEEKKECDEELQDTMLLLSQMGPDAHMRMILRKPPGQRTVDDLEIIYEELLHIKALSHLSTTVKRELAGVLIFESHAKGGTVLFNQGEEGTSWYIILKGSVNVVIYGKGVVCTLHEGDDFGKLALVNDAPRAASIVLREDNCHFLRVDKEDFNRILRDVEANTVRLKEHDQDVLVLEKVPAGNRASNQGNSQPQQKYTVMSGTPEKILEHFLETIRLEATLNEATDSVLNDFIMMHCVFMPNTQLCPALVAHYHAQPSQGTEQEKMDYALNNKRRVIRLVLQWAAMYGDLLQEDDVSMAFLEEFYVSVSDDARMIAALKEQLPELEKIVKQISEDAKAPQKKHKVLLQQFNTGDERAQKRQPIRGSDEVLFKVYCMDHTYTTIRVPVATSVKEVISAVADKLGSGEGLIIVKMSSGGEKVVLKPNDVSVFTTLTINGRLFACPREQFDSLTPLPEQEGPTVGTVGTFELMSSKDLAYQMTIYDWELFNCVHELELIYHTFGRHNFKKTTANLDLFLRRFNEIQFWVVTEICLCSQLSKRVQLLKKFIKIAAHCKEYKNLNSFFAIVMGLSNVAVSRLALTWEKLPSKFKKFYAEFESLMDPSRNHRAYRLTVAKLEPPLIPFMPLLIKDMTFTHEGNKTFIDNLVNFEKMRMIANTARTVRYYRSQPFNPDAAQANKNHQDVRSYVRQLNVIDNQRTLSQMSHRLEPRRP
Test [4] shares this target. The experiment in a line: Confirmatory qHTS for antagonist of cAMP-regulated guanine nucleotide exchange factor 4 (EPAC2) (AID 1645885). Further: nearly all actives have a fitted effect of over 25% in size. Further: potency means the concentration at half of the fitted maximal effect. On activity change, negative = inhibition: on the % scale 0 is the no-effect control and ±100 the full control effect.
Test [5] has as its target Rap guanine nucleotide exchange factor 3 (Homo sapiens) (UniProt O95398). The experiment in a line: Counterscreen qHTS for antagonist of cAMP-regulated guanine nucleotide exchange factor 3 (EPAC1) (AID 1645888).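 Further: fluorescence loss as bound BODIPY-GDP is released from Rap1B; % of control where 0% means no effect.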 An outline of the steps: (§1)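 Rap1B-BODIPY-GDP 250 nM + GDP 50 uM; cpds 7-pt, final 9.74 nM–152 uM (activator mode) or from 7.32 nM upwards (inhibitor mode); RT; FI 480/540 nm at 5 and 30 min, then ± cAMP, reread.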
A general note: A counterscreen serves to expose hits that act by an unwanted route or on another target.

Test [6] shares this target. Description: Counterscreen qHTS for agonist of cAMP-regulated guanine nucleotide exchange factor 3 (EPAC1) (AID 1645889). Further: % of control where 0% means no effect; nearly all actives have a fitted effect of over 40% in size. In outline: as §1

Records with an inconclusive call do not appear. Values without a mark were called inactive. Active and inactive are the calls of the source. The call rests on the fitted dose curve; in most records, active means well fitted curve in the direction sought with a large enough effect; inconclusive means small, poorly fitted or top-dose-only effect, or another doubt; inactive means no such curve, though single readings can be large; an effect the other way counts as inactive or inconclusive.

Rap guanine nucleotide exchange factor 3 (Homo sapiens), sequence (O95398 whole entry, looked up): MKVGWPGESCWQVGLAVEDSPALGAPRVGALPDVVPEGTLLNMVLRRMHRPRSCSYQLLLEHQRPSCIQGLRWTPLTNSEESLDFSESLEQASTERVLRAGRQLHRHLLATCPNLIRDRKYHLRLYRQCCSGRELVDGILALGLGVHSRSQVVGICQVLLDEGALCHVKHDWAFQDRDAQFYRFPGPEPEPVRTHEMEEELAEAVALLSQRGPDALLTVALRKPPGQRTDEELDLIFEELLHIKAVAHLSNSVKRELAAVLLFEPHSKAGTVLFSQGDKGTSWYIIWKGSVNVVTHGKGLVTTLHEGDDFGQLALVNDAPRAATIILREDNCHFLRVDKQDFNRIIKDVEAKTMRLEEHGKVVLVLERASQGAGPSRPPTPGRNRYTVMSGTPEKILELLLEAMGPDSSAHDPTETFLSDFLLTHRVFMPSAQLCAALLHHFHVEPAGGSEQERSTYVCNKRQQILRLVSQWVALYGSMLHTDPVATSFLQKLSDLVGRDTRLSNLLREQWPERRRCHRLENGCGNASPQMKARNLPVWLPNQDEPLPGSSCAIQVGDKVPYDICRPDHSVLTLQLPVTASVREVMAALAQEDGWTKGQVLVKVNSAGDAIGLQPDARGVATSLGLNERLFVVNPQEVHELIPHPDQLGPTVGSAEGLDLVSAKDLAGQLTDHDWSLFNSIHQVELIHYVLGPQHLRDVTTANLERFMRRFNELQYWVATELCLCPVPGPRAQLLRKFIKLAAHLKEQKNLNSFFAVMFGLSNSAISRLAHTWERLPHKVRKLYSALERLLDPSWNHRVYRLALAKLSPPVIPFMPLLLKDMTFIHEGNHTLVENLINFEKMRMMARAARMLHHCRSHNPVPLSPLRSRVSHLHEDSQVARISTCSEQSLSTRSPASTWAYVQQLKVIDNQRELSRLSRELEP

With `Cn1c2ccccc2c2cc(/C=N/NC(=O)c3cc(O)ccc3O)ccc21`, the Potency in test [1] was 25.1 µM (active). The Potency entry in test [2] and in test [4] was “inactive” throughout. Further, the activation in test [3] is -2.01% [at 17.1 µM, percent relative to cAMP agonist control]; in test [6] it was 29.4% [at 30.8 µM]. In test [5], the activity change, negative = inhibition was -0.77% [at 30.8 µM].
For the compound `COc1ccc(N(C)C(=O)c2oc(=O)c3ccccc3c2-c2ccc(C)cc2)c(OC)c1`, the Potency result in test [1], in test [2], in test [3], in test [4], in test [5] and in test [6] was “inactive” each time.
Regarding `O=C(c1ccccc1[N+](=O)[O-])N1CCN(c2ccc(N3CCOCC3)nn2)CC1`, the Potency result in test [1], in test [2], in test [3], in test [4], in test [5] and in test [6] was “inactive” in each case.
Turning to `CCOC(=O)C1=CCN(S(=O)(=O)c2ccc(C)cc2)C1c1cccs1` (stereo unspecified), the Potency entry in test [1], in test [2] and in test [4] was “inactive” each time. The activation in test [3] was 5.63% [at 17.1 µM, percent relative to cAMP agonist control]; in test [6], 22.8% [at 30.8 µM]. Further, the activity change, negative = inhibition in test [5] was 6.49% [at 30.8 µM].
Turning to `COCCN(C)Cc1nc(C(c2ccccc2)c2ccccc2)no1`, the Potency entry in test [1], in test [2], in test [3], in test [5] and in test [6] was “inactive” in each case. In addition, the Potency in test [4] is 47.8 µM (active).
In the case of `CCN(CC(=O)Nc1ccccc1C(F)(F)F)C(=O)CCOc1ccccc1C`, the Potency entry in test [1], in test [2] and in test [4] was “inactive” each time. The activation in test [3] was -3.64% [at 17.1 µM, percent relative to cAMP agonist control]; in test [6] it was 1.11% [at 30.8 µM]. Besides, in test [5], the activity change, negative = inhibition is -14% [at 30.8 µM].
Turning to `COc1ccc(NC(=O)c2ccc(NC3=NC4CS(=O)(=O)CC4S3)cc2)cc1` (stereo unspecified), the Potency entry in test [1], in test [2] and in test [4] was “inactive” throughout. Besides, the activation in test [3] is 1.91% [at 17.1 µM, percent relative to cAMP agonist control]; in test [6] it was 0.693% [at 30.8 µM]. The activity change, negative = inhibition in test [5] is -1.99% [at 30.8 µM].
On to `NS(=O)(=O)c1ccc(-c2cccc(/C=C3\SC(=O)NC3=O)c2)cc1`, for which the Potency in test [1] is 33.8 µM (active). For the same compound, the Potency entry in test [2], in test [3], in test [4], in test [5] and in test [6] was “inactive” each time.
Turning to `Cc1ccc(C(=O)ONc2ccc(N=NC(=O)c3ccccc3O)cc2)cc1`, the Potency in test [1] was 7.57 µM (active). Further, the Potency entry in test [2], in test [3], in test [4], in test [5] and in test [6] was “inactive” in each case.
Consider `O=c1[nH]c2cc3c(cc2cc1CN(Cc1ccccc1)Cc1nnnn1Cc1ccco1)OCCO3`, for which the Potency in test [1] was 42.6 µM (active). The Potency result in test [2], in test [3], in test [4], in test [5] and in test [6] was “inactive” in each case.
Consider `CCOc1cc(C2C3=C(CC(C)(C)CC3=O)N(CCOC)C3=C2C(=O)CC(C)(C)C3)ccc1O`, for which the Potency entry in test [1], in test [2], in test [3], in test [4], in test [5] and in test [6] was “inactive” throughout.
With `C=CCn1c(O)c(N=NC(=O)CNC(=O)/C=C/c2ccc(OC)cc2)c2ccccc21`, the Potency result in test [1], in test [2], in test [3], in test [4], in test [5] and in test [6] was “inactive” each time.
Take `Nc1c(C(=O)c2ccccc2)sc2nsc(SCCN3CCOCC3)c12`: the Potency result in test [1], in test [2], in test [3], in test [4], in test [5] and in test [6] was “inactive” throughout.
Consider `CCOC(=O)c1ccc(N2C(=O)c3[nH]nc(-c4ccc(OCC)cc4)c3C2c2cccs2)cc1` (stereo unspecified), for which the Potency result in test [1], in test [2], in test [3], in test [4], in test [5] and in test [6] was “inactive” each time.
As to `Cc1ccc(S(=O)(=O)NCCC(=O)N2CC(C)OC(C)C2)cc1` (stereo unspecified), the Potency result in test [1], in test [2], in test [3], in test [4], in test [5] and in test [6] was “inactive” throughout.
On to `COc1ccc(CCNC(=O)CCCCCn2c(SCC(N)=O)nc3cc4c(cc3c2=O)OCO4)cc1OC`, for which the Potency entry in test [1], in test [2], in test [3], in test [4], in test [5] and in test [6] was “inactive” each time.
Turning to `CCC(=O)C1=C(c2cccc([N+](=O)[O-])c2)N(C(=O)CC)n2c(nnc2-c2ccccc2)S1`, the Potency result in test [1], in test [2], in test [3], in test [4], in test [5] and in test [6] was “inactive” throughout.
As to `CCOC(=O)c1ccccc1NC(=S)N1CCC(N2CCCCC2)CC1`, the Potency result in test [1], in test [2], in test [3], in test [4], in test [5] and in test [6] was “inactive” in each case.
As for `CC(C)Cc1csc(NC(=O)c2ccc(F)cc2)c1C(=O)O`, the Potency entry in test [1], in test [2], in test [3], in test [4], in test [5] and in test [6] was “inactive” in each case.
Turning to `O=C1c2cc(O)c(O)cc2OC(c2ccc(O)c(O)c2)C1O` (stereo unspecified), the Potency in test [1] is 42.6 µM (active). The Potency result in test [2], in test [3], in test [4], in test [5] and in test [6] was “inactive” each time.
Regarding `CCCc1cc(=O)oc2c3c(cc(OCC(=O)NCc4ccccn4)c12)OC(C)(C)CC3`, the Potency result in test [1], in test [2], in test [3], in test [4], in test [5] and in test [6] was “inactive” throughout.
